# In PubChem BioAssay AID1210 (NMMLSC, 2008):
# Values without a mark were called inactive. The source made the active and inactive calls.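 How the source made its calls: active means blocks over 70% of labeled estradiol binding at 10 µM, or over a set limit at 100 nM; inactive means the rest.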
# Target: Estrogen receptor beta (Homo sapiens) (UniProt Q92731)
# Test: displacement of fluorescent estrogen from ERbeta – cell-based, Cos7 ERbeta-GFP, flow cytometry, primary screen (AID 1210);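 further: 0% = DMSO vehicle wells and 100% = complete loss of labeled estradiol signal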
# Details: fluorescent estrogen binding, at 10 µM, stronger effect = higher value
# Sequence of Estrogen receptor beta (Homo sapiens) (Q92731 whole entry, looked up): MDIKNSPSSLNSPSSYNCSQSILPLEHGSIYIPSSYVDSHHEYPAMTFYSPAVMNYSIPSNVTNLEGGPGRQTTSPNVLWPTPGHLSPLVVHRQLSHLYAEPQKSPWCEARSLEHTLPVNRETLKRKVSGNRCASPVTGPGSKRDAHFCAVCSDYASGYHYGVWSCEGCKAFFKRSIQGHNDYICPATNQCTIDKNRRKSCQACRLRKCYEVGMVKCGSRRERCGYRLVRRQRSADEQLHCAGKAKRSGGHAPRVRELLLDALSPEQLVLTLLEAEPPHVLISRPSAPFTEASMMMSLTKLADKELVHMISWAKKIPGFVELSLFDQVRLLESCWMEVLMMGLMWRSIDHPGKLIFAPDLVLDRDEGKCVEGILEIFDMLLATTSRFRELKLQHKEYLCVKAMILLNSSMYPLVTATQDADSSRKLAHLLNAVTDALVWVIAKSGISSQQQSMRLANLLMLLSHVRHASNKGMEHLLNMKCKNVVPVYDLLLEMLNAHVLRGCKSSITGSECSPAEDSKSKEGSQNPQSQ
row,Compound,inhibition
1,Cc1nnc(N/N=C/c2ccc(O)c([N+](=O)[O-])c2)[nH]c1=O,7%
2,O=c1oc2cc(O)ccc2c2c1CCC2,8%
3,COc1ccc(NS(=O)(=O)c2ccc3c(c2)[C@H]2C=CC[C@H]2[C@@H](c2ccc(C(=O)O)cc2)N3)cc1,88% (active)
4,COc1ccccc1C1Nc2c(C(=O)O)cccc2C2C3CCC(C3)C12 (stereo not drawn),21%
5,Cc1c(Cc2ccccc2)c(=O)n2c([nH]c3ccccc32)c1C#N,9%
6,CCOc1cc2c(c([N+](=O)[O-])c1)NC(c1ccc(Br)cc1)C1CC=CC21 (stereo not drawn),7%
7,Cc1cc(C)c(C(=O)COc2cccnc2[N+](=O)[O-])cc1C,0%
8,Nc1c(Cl)cc(Cl)cc1C(=O)OCC(=O)NC1CC1,42%
9,Cc1cccc2cc(C(c3nnnn3C(C)(C)C)N(Cc3ccco3)CC3CCCO3)c(=O)[nH]c12 (stereo not drawn),18%
10,CCOC(=O)c1ccc2c(c1)C1C=CCC1C(c1cccc([N+](=O)[O-])c1)N2 (stereo not drawn),6%
11,CCOC(=O)COc1cc2oc(=O)c3c(c2cc1CC)CCCC3,23%
12,CCOc1ccccc1-n1nnnc1SCC(=O)NC(=O)NCc1ccco1,32%
13,COc1ccc(Oc2ccc3c(c2)c2c4n3CCNC4CCC2)cc1 (stereo not drawn),7%
14,CCOC(=O)Cc1cc(-c2ccc(O)cc2)nc2ccc3ccccc3c12,69%
15,O=C(N/N=C/c1cccc(Oc2ccc([N+](=O)[O-])cc2[N+](=O)[O-])c1)c1cncc(Br)c1,46%
16,COc1ccc(C2Nc3ccccc3C(=O)N2c2ccccc2)cc1CSc1ccccn1 (stereo not drawn),60%
17,Cc1ccc2c(c1C)NC(C(=O)O)C1CC=CC21 (stereo not drawn),3%
18,COc1ccc(OC)c(NC(=O)c2cc(-c3ccc(C)cc3O)n[nH]2)c1,19%
19,CCCNC(=O)c1ccc2c(c1)C1C3CCC(C3)C1C(c1ccccc1)N2 (stereo not drawn),54%

row,Compound,inhibition
1,Cc1noc(C)c1S(=O)(=O)N(CC(=O)O)c1ccc2c(c1)OCO2,31%
2,COc1cccc2c1NC(C(=O)O)C1CC=CC21 (stereo not drawn),15%
3,CC(=O)Oc1ccc2c(c1)CCC1C2C(O)CC2(C)C(=O)CCC12 (stereo not drawn),77% (active)
4,CCCc1cc(=O)oc2c(C)c(OC3CCCCC3=O)ccc12 (stereo not drawn),19%
5,CCc1cc2c3c(c(=O)oc2cc1OC)CCCC3,18%
6,Cc1ccc(-c2nn3c(C)nnc3s2)cc1NC(=O)COc1ccc(Cl)cc1,24%
7,O=c1oc2c(O)c(O)cc3c(=O)oc4c(O)c(O)cc1c4c23,13%
8,O=C1CC(c2ccc3c(c2)OCO3)c2ccc3ccccc3c2N1 (stereo not drawn),19%
9,CC(C)C1Nc2ccc(C(=O)O)cc2C2C=CCC21 (stereo not drawn),35%
10,O=C(O)c1ccc2c(c1)C1C=CCC1C(c1cccc([N+](=O)[O-])c1)N2 (stereo not drawn),33%
11,CCOc1cc2c(cc1OCC)C(C(CC)CC)NCC2 (stereo not drawn),10%
12,Cc1ccc(-n2nnnc2SCC(=O)Nc2cccc(NC(=O)c3ccco3)c2)cc1C,56%
13,CCOc1ccc(NS(=O)(=O)c2ccc3c(c2)[C@H]2C=CC[C@H]2[C@@H](c2cccc([N+](=O)[O-])c2)N3)cc1,0%
14,CCCc1c(C(=O)OCC)[nH]c2c1C(=O)CC(c1ccccc1)C2 (stereo not drawn),39%
15,COc1cc(C2C3C(C)N(C)C(=O)N(C)C3N(C)C(=O)N2C)ccc1O (stereo not drawn),12%
16,Cc1ccn2c(NCc3ccc4c(c3)OCO4)c(-c3ccc(O)cc3)nc2c1,41%
17,O=C(NC1CC1)c1ccc2c(c1)C1C3CCC(C3)C1C(c1ccccc1)N2 (stereo not drawn),0%
18,COc1cc(-c2nc3ccc4ccccc4c3c3c2CCC3)cc(OC)c1O,64%
19,Cc1sc2ncnc(NCc3ccco3)c2c1C,39%
